The values below come from PubChem BioAssay.

Unmarked numbers belong to inactive results. For some of these results: Results with a measured potency or affinity are listed apart. The source made the active and inactive calls. Unless noted, how the calls were made is not given here.

Test [1] is described as follows: antimalarial activity against Dd2 strain (AID 2302;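 active means growth inhibition above 50% at the single 2 µM test dose, taken to imply half-maximal potency below 2 µM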;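 further: 0% = DMSO untreated growth and 100% = chloroquine plus artemisinin killed control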). The conditions noted are these: P. falciparum Dd2 in RBCs, LDH growth readout, 72 h; at 2 µM; stronger effect = higher value.
Test [2] in a line: human hepatoma cell viability loss – ATP luminescence, cytotoxicity control for P. falciparum antimalarial project, primary screen (AID 2303;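 active means inhibition above 50%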;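 further: 0% = DMSO wells and 100% = digitonin-killed cells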). The conditions noted are these: HepG2 viability, 24-48 h, at 10 µM, stronger effect = higher value.
Test [3] addresses L-lactate dehydrogenase (Plasmodium falciparum (isolate CDC / Honduras)) (UniProt Q27743). Kind of test: PfLDH activity inhibition – cell lysate, 3D7 strain, counter-screen for P. falciparum growth inhibition project (AID 2304).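 Further: 0% = vehicle and 100% = reference inhibitor.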 The conditions noted are these: P. falciparum 3D7 crude extract, LDH APAD/NBT absorbance; at 2 µM; stronger effect = higher value.
The nature of test [4]: inhibition of 3D7 malaria parasite growth – strain 3D7 (AID 2306).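 Further: 0% = DMSO wells and 100% = chloroquine plus artemisinin control wells.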 The conditions noted are these: P. falciparum 3D7 erythrocytic growth, LDH absorbance, 72 h; at 2 µM; stronger effect = higher value.
Test [5] addresses Calcium-dependent protein kinase 1 (Plasmodium falciparum (isolate 3D7)) (UniProt P62344). The test can be described thus: PfCDPK1 kinase inhibitors, biochemical, TCAMS library (AID 1159585; cut-off not given, nearly all actives have IC50 up to about 0.98 µM;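 further: inhibitors leave more ATP so luminescence rises with inhibition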). The conditions noted are these: recombinant PfCDPK1, Kinase-Glo ATP depletion luminescence.
For test [6], the target named is Plasmodium falciparum protein kinase 6 (PK6, PF3D7_1337100) (UniProt Q8IDW1). The test can be described thus: PfPK6 kinase inhibitors, biochemical, TCAMS library (AID 1159586). Particulars: recombinant PfPK6, Kinase-Glo ATP depletion luminescence. (Kinase-Glo measures the ATP left after a reaction by luminescence.)
The target in test [7] is Protein kinase 7 (PK7), Plasmodium falciparum 3D7 (PF3D7_0213400) (UniProt Q7YTF7). The test can be described thus: inhibition of Plasmodium PK7 catalytic activity – biochemical, TCAMS antimalarial set, Kinase-Glo luminescence (AID 1159587). Particulars: recombinant PfPK7, Kinase-Glo ATP depletion luminescence.
The target in test [8] is Calcium-dependent protein kinase 4 (Plasmodium falciparum (isolate 3D7)) (UniProt Q8IBS5). Kind of test: PfCDPK4 kinase inhibitors, biochemical, TCAMS library (AID 1159588; cut-off not given, nearly all actives have IC50 up to about 0.91 µM). Particulars: recombinant PfCDPK4, Kinase-Glo ATP depletion luminescence.
Chain of Calcium-dependent protein kinase 4 (Plasmodium falciparum (isolate 3D7)) (Q8IBS5 whole entry, looked up): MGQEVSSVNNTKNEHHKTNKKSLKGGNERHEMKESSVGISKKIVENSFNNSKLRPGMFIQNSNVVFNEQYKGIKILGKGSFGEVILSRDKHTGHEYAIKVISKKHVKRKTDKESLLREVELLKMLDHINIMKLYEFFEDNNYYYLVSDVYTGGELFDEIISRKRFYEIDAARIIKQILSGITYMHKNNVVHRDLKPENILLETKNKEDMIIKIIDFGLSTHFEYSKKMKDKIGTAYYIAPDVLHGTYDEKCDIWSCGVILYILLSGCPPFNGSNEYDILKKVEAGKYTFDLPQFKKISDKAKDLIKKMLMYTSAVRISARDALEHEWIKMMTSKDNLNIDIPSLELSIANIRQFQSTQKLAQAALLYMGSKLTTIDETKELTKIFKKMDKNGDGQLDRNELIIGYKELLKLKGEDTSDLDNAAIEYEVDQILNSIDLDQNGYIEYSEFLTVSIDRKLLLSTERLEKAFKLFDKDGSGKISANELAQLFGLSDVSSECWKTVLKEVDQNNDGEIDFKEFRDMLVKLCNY

Chain of Calcium-dependent protein kinase 1 (Plasmodium falciparum (isolate 3D7)) (P62344 whole entry, looked up): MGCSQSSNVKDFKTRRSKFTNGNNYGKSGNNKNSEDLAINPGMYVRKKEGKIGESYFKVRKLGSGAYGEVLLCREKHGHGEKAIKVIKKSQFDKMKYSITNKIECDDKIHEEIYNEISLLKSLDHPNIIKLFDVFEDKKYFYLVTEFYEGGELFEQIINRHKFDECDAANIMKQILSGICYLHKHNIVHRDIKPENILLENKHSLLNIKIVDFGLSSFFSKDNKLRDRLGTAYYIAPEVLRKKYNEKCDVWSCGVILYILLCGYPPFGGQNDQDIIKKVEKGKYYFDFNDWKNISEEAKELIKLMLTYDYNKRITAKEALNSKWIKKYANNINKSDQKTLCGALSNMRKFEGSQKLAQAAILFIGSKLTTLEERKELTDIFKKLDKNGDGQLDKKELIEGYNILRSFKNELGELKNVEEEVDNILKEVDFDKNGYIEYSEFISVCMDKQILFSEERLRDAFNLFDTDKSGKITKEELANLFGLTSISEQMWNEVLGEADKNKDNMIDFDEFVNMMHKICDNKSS
Chain of Plasmodium falciparum protein kinase 6 (PK6, PF3D7_1337100) (Q8IDW1 1-305): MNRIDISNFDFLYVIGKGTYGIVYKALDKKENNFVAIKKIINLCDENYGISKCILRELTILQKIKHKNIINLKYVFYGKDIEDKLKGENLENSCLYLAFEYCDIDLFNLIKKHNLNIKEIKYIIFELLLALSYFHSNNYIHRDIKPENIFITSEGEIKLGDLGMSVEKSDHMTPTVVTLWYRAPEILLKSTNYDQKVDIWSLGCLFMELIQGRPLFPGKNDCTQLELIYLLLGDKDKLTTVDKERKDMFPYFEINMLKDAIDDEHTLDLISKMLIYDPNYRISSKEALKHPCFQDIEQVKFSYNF
Chain of L-lactate dehydrogenase (Plasmodium falciparum (isolate CDC / Honduras)) (Q27743 whole entry, looked up): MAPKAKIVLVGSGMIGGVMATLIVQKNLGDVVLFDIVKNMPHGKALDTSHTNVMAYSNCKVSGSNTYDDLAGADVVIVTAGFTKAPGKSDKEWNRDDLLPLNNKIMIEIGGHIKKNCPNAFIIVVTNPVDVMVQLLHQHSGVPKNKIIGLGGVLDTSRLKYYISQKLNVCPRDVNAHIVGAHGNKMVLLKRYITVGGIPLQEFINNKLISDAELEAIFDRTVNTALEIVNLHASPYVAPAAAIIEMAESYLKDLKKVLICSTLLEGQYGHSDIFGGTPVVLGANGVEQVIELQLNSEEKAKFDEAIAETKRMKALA
Chain of Protein kinase 7 (PK7), Plasmodium falciparum 3D7 (PF3D7_0213400) (Q7YTF7 1-343): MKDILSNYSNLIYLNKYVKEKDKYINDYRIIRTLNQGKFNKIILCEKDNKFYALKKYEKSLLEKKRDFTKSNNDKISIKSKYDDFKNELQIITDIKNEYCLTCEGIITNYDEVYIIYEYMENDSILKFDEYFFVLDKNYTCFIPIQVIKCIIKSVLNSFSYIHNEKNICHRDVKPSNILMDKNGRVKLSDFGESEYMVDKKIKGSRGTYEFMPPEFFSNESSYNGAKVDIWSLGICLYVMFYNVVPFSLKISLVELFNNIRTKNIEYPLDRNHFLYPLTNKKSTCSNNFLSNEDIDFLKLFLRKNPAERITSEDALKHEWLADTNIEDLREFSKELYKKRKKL

Turning to `CCCCCN1CCCC1CNS(=O)(=O)c1cccc(C(=O)Nc2cccc(C#N)c2)c1` (stereo not given), the growth inhibition was 7% in test [1] and 90% (active) in test [4]. The inhibition in test [2] is 19%; in test [3] it was -1%. In addition, the outcome in test [5], in test [6], in test [7] and in test [8] was inactive.

As for `CC(C)(C)OC(=O)NCc1ccc(Nc2nnc(-c3ccc(OCC(=O)NCc4ccc(C(C)(C)C)cc4)c([N+](=O)[O-])c3)o2)cc1`, the growth inhibition was 82% (active) in test [1] and 96% (active) in test [4]. Also, the figures for the inhibition in test [2] and in test [3] were 10% and -2%, respectively. Further, the outcome in test [5], in test [6], in test [7] and in test [8] was inactive.

Turning to `O=C(Nc1cc(Cl)cc(Cl)c1)Nc1ccnc2ccccc12`, the growth inhibition in test [1] is 65% (active); in test [4] it was 96% (active). For the same compound, the inhibition in test [2] was 15%; in test [3], -2%. The outcome in test [5], in test [6], in test [7] and in test [8] was inactive.

As for `CN(CCN(C)CC(O)c1ccc(Cl)c(Cl)c1)CC(O)c1ccc(Cl)c(Cl)c1` (stereo not given), the results for the growth inhibition in test [1] and in test [4] were 73% (active) and 91% (active), respectively. Further, the values for the inhibition in test [2] and in test [3] were 22% and -2%, respectively. Besides, the result in test [5], in test [6], in test [7] and in test [8] was inactive.

Take `COc1cc(OC)nc(-c2cccc(NC(=O)c3ccc4c(=O)n(CCN5CCCCC5)cnc4c3)c2)n1`: the growth inhibition is 86% (active) in test [1] and 100% (active) in test [4]. The inhibition in test [2] is 11%; in test [3], -1%. Besides, the result in test [5], in test [6], in test [7] and in test [8] was inactive.

As to `CC(C)(C)c1cc(C(=O)N2CCN(c3nccnc3C#N)CC2)n(Cc2ccccc2)n1`, the values for the growth inhibition in test [1] and in test [4] were 93% (active) and 100% (active), respectively. The inhibition in test [2] was -11%; in test [3] it was -9%. In addition, the outcome in test [5], in test [6], in test [7] and in test [8] was inactive.

Take `O=C(Nc1ccnc2ccccc12)NC1CCN(CCc2ccccc2)CC1`: the growth inhibition was 43% in test [1] and 100% (active) in test [4]. For the same compound, the inhibition is 7% in test [2] and -3% in test [3]. Also, the outcome in test [5], in test [6], in test [7] and in test [8] was inactive.

For `O=C(/C=C/c1ccc(-c2ccccc2)cc1)NCCCCCN1CCC(c2c[nH]c3ccccc23)CC1`, the growth inhibition was 23% in test [1] and 97% (active) in test [4]. Besides, the results for the inhibition in test [2] and in test [3] were 91% (active) and 6%, respectively. The outcome in test [5], in test [6], in test [7] and in test [8] was inactive.

`Cc1noc(C)c1S(=O)(=O)N(C)Cc1ccc(-c2ccc(Cl)cc2)o1`: the growth inhibition in test [1] and in test [4] was 100% (active) each time. Also, the inhibition is 10% in test [2] and -3% in test [3]. Further, the outcome in test [5], in test [6], in test [7] and in test [8] was inactive.

For `CN1CCN(Cc2ccc(-c3ccc4c(Nc5cc(O)c(F)cc5Cl)ccnc4c3)o2)CC1`, the growth inhibition was 99% (active) in test [1] and 101% (active) in test [4]. Also, the results for the inhibition in test [2] and in test [3] were 27% and 3%, respectively. Besides, the outcome in test [5], in test [6], in test [7] and in test [8] was inactive.

As to `CC(C)(C)c1ccc(CNC(=O)/C=C/c2ccc(CNC3CCNCC3)cc2)cc1`, the growth inhibition in test [1] was 21%; in test [4] it was 96% (active). The figures for the inhibition in test [2] and in test [3] were 6% and 1%, respectively. The result in test [5], in test [6], in test [7] and in test [8] was inactive.

`COC(=O)c1cc(OC)c(OC)cc1NC(=O)NC12CC3CC(CC(C3)C1)C2`: the results for the growth inhibition in test [1] and in test [4] were 3% and 94% (active), respectively. For the same compound, the inhibition in test [2] and in test [3] was 6% in each case. Moreover, the result in test [5], in test [6], in test [7] and in test [8] was inactive.

On to `O=C(CNC(=O)c1ccc(O)cc1)Nc1ccc(-c2cccc(-c3nc4ccc(C(F)(F)F)cc4[nH]3)c2)cc1`, for which the figures for the growth inhibition in test [1] and in test [4] were 47% and 92% (active), respectively. Further, the inhibition in test [2] was 26%; in test [3] it was 3%. Further, the outcome in test [5], in test [6], in test [7] and in test [8] was inactive.

As to `CC1(C)N=C(N)N=C(N)N1OCCCOc1cc(Cl)cc(Cl)c1`, the growth inhibition is 97% (active) in test [1] and 95% (active) in test [4]. Also, the results for the inhibition in test [2] and in test [3] were 62% (active) and 0%, respectively. The result in test [5], in test [6], in test [7] and in test [8] was inactive.

Consider `Nc1ncc(OC2CCCCC2)c(N)n1`, for which the growth inhibition in test [1] was -1%; in test [4], 94% (active). Further, the results for the inhibition in test [2] and in test [3] were -4% and -1%, respectively. Further, the outcome in test [5], in test [6], in test [7] and in test [8] was inactive.

For the compound `O=c1cc(NCCCNCc2cccc(SC(F)(F)F)c2)[nH]c2ccccc12`, the growth inhibition was 94% (active) in test [1] and 100% (active) in test [4]. Besides, the inhibition in test [2] was -9%; in test [3], 6%. The outcome in test [5], in test [6], in test [7] and in test [8] was inactive.

As for `CCCC1N=C(N)N=C(N)N1c1ccc(C)cc1` (stereo not given), the growth inhibition is 2% in test [1] and 94% (active) in test [4]. Besides, the inhibition in test [2] was 1%; in test [3], -3%. In addition, the outcome in test [5], in test [6], in test [7] and in test [8] was inactive.

In the case of `COc1ccc(CC(=O)Nc2ccc(Nc3nc(C)cc(N(C)C)n3)cc2)cc1`, the growth inhibition in test [1] was 31%; in test [4], 97% (active). Also, the values for the inhibition in test [2] and in test [3] were 17% and -3%, respectively. Moreover, the result in test [5], in test [6], in test [7] and in test [8] was inactive.

On to `Cc1cc(N2CCCC2)nc(/N=C(\N)Nc2cccc(C(F)(F)F)c2)n1`, for which the growth inhibition in test [1] was 100% (active); in test [4] it was 101% (active). The inhibition is 33% in test [2] and 1% in test [3]. In addition, the outcome in test [5], in test [6], in test [7] and in test [8] was inactive.

With `COc1ccc2nc3cc(Cl)ccc3c(Nc3ccc(Sc4ccc(Nc5c6ccc(Cl)cc6nc6ccc(OC)cc56)cc4)cc3)c2c1`, the results for the growth inhibition in test [1] and in test [4] were 94% (active) and 92% (active), respectively. In addition, the inhibition in test [2] was 1%; in test [3] it was -4%. Also, the result in test [5], in test [6], in test [7] and in test [8] was inactive.

For orientation: inhibition means the relative decrease from the control value, in per cent.
